Laboratory results from paper PMC4336329 (PLoS ONE, 2015).
Screen size: about 310,000 compounds; about 14,000 (4.5%) showed an effect of 50% or more. The effect is printed as a negative number. The full list was thinned out, with strong results kept by preference.

target: human ether-à-go-go-related gene (hERG) potassium channel (human, UniProt Q12809); assay: primary screen, population patch clamp on CHO cells stably expressing hERG; higher = less effect of the substance
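Further: peak tail current of the secondary pulse compared with the same well before compound.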

Sequence of human ether-à-go-go-related gene (hERG) potassium channel (Q12809 whole entry, looked up): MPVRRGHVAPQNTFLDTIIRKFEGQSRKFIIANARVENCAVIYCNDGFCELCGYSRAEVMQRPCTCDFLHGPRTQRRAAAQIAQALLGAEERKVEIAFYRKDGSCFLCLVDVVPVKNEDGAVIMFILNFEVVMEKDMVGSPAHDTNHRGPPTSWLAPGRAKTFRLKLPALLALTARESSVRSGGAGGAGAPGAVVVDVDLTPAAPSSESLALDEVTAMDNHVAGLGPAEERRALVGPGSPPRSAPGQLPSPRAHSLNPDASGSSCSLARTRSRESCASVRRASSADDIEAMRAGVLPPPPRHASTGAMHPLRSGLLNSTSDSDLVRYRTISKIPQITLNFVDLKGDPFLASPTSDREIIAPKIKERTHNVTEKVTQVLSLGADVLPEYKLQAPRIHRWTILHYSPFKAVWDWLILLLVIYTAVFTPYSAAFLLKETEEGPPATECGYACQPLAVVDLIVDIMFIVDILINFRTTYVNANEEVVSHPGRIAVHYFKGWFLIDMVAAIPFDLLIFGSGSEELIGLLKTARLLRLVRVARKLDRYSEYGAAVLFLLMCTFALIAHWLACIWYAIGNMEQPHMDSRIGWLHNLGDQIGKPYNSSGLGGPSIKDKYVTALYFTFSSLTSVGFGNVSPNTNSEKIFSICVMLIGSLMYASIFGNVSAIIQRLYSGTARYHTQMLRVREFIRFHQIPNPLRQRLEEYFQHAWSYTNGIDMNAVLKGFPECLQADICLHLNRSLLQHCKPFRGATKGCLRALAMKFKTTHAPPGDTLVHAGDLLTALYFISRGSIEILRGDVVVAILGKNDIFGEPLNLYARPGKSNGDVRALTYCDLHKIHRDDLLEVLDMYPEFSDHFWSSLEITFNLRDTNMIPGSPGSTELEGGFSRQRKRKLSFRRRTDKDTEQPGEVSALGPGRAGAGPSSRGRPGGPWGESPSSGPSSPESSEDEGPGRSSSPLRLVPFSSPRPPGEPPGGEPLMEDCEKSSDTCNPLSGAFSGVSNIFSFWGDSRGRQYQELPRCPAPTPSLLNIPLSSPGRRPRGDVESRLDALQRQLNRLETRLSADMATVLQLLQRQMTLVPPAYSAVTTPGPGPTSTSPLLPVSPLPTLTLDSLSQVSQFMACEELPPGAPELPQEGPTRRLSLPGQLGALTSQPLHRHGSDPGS

SMILES | hERG current change (%, negative = inhibition) at 10uM [%]
COc1cccc(C(=O)C2CCCN(Cc3cn(CC(N)=O)c4ccccc34)C2)c1 (stereo not drawn) | -53
CCCCCCn1c(C(C)NC(=O)c2ccco2)nc2ccccc21 (stereo not drawn) | -59.9
Cc1cccc(N2CCN(C(=O)c3nn(C)c4c3CS(=O)(=O)c3ccccc3-4)CC2)c1C | -33.4
Cc1ccc(-c2noc(-c3ccccc3C(=O)N3CCOCC3)n2)cc1 | -12.2
CCc1nnc(NC(=O)C2CCCN2C(=O)Nc2ccc(Cl)cc2)s1 (stereo not drawn) | 1.86
O=C(NCc1ccco1)c1cccn2c(=O)c3sccc3nc12 | -68.4
C/C(=N\Nc1nc(C(C)(C)C)cs1)c1ccccc1 | 16.4
CSCCC(NC(=O)c1ccccc1Br)C(=O)NNC(=O)c1csc(N2CCOCC2)n1 (stereo not drawn) | -33.5
Cc1csc(-c2cnn(-c3ccccc3)c2NC(=O)c2cccc(C(F)(F)F)c2)n1 | 9.98
CCOc1ccc(C(=O)NC2CC(=O)N(c3ccc4c(c3)OCCO4)C2)cc1 (stereo not drawn) | -10.1
CCOc1ccc(-n2c(SCC(N)=O)nnc2-c2cccnc2)cc1 | -5.57
COc1ccc(N2CCN(CCCNC(=O)c3ccc(CS(=O)(=O)c4ccc(Cl)cc4)o3)CC2)cc1 | -77.1
CCCOc1ccc(C(=O)Nc2ccc3c(c2)OCO3)cc1 | 16.1
CC(=O)Nc1ccc(S(=O)(=O)N2CCSC2C(=O)O)cc1 (stereo not drawn) | 0.312
CCC(C)N(C(=O)C(F)(F)F)C(C(=O)NC1CCCCC1)c1ccncc1 (stereo not drawn) | 7.62
CCn1nc(C(=O)OCC(=O)NCC(C)C)c2ccccc2c1=O | 0.00988
CCC(CC)C(=O)Nc1cc(C(=O)OC)ccc1C(=O)OC | -15.4
Cc1ccc2oc(C(=O)N3CCC(C(N)=O)(N4CCCCC4)CC3)c(C)c2c1 | -27
CCOC(=O)c1ccc(NC(=O)CSc2nnc(-c3cccs3)n2CC)cc1 | 5.69
O=C(C[n+]1cc(-c2ccccc2)n2c1CCCCC2)c1ccc(Cl)cc1.[Br-] | -23.4
O=C(Cn1nc(C(=O)O)c2ccccc2c1=O)NCC1CCCO1 (stereo not drawn) | 20

SMILES | hERG current change (%, negative = inhibition) at 10uM [%]
CCC1Nc2ncnc(N3CCN(c4ccccn4)CC3)c2N(Cc2ccc(Cl)cc2)C1=O.O=C(O)C(F)(F)F (stereo not drawn) | -73.8
Cc1ccc2c(CN3CCN(S(=O)(=O)c4ccccc4C(F)(F)F)CC3)cc(=O)oc2c1C | -5.49
Clc1ccc(Cn2ncc3c(N4CCCC4)ncnc32)cc1 | -56.7
O=C(c1cncc(Br)c1)N1CCN(c2ccc(N3CCOCC3)nn2)CC1 | -2.06
O=C(Nc1nc(-c2ccc(Cl)cc2Cl)cs1)c1ccc(OCC2CCCO2)cc1 (stereo not drawn) | 6.82
COc1cc(C(=O)N2CCN(C(=O)C3CC3)CC2)cc(OC)c1OC | 3.78
COc1ccc(C(=O)C2CCCN(Cc3cccn3-c3nccs3)C2)cc1OC (stereo not drawn) | -82
COc1ccc(NC(=O)/C(C#N)=C\c2ccc(Br)o2)cc1 | 4.52
O=c1c2c3c(sc2n(CCN2CCCC2)c(=O)n1Cc1ccccc1)CCCCC3 | -34.7
O=C(Nc1cccc(S(=O)(=O)Nc2ccc(Cl)cc2)c1)c1ccc(Cl)nc1 | 19.8
CCc1nnc(NC(=O)C2CCCN(S(=O)(=O)c3ccccc3)C2)s1 (stereo not drawn) | 5.15
COc1cccc(NC(=O)c2ccc(NCCCN3CCC(C)CC3)c([N+](=O)[O-])c2)c1 | -56.2
COc1ccc(N2CCN(C(=O)c3ccc4c(c3)CCN4S(=O)(=O)c3ccccc3)CC2)cc1 | -23.2
Cc1ccc(NC(=O)CSc2nnc(Cc3ccccc3)c(=O)[nH]2)c(C)c1 | -51.4
CCc1ccccc1NC(=O)CCCN1C(=O)C2CC=CCC2C1=O (stereo not drawn) | 12
COC(=O)c1ccc(C(=O)N(CCN(C)C)c2nc3c(Cl)cccc3s2)cc1.Cl | -54.9
O=C(c1ccc2nc3ccccc3c(=O)n2c1)N1CCN(Cc2ccc3c(c2)OCO3)CC1 | -60.9
COc1ccc2cc(CN(CCCN3CCOCC3)Cc3nnnn3C3CCCC3)c(=O)[nH]c2c1 | -59.7
O=C(Nc1ccnn1C1CCN(C2CCCC2)CC1)c1ccccc1 | 1.61
Cc1ccc(CCNS(=O)(=O)c2cc3c(cc2C)n(C)c(=O)c(=O)n3C)cc1 | -30.8
CCOc1ccc(C(=O)COC(=O)CC)cc1 | 4.46

SMILES | hERG current change (%, negative = inhibition) at 10uM [%]
COc1ccc(C(=O)N2CCN(c3cccc(Cl)c3)CC2)c(OC)c1 | -44.6
CN1CCN(NC(=O)c2cc(-c3cccc(Cl)c3)nc3ccccc23)CC1 | -35.9
CCCCc1c(C)nc2c(OC)cccc2c1SCC(=O)O | 12.3
Cc1cc(OCC(O)CNC(C)(C)C)ccc1Cl.Cl (stereo not drawn) | -4.91
COc1ccc2nc(N3CCCC3)[nH]c2c1.Cl | -15.7
CCOCCn1c(N2CCCC2)nc2c1c(=O)[nH]c(=O)n2C | 15.1
CCOC(=O)CNC(=O)CSc1nc2cccnc2n1CC | -7.04
COc1ccc(C(=O)Nc2ccc(S(=O)(=O)Nc3nccnc3OC)cc2)cc1 | 8.73
Cc1ccc(/C=C/C(=O)NCC2COc3ccccc3O2)o1 (stereo not drawn) | -18.2
O=S(=O)(/C=C/c1ccccc1)N1CCN(c2ccccc2)CC1 | -2.08
COc1ccc(NC(=O)C(=O)N/N=C/c2cccnc2)c(OC)c1 | 21.3
COCCCNCCOc1ccc(C(C)(C)c2ccccc2)cc1.O=C(O)C(=O)O | -54.5
CCCCn1c(CN2CCN(C(=O)OCC)CC2)nc2c1c(=O)[nH]c(=O)n2C | 6.72
COc1ccc2[nH]cc(C(=O)CN(C)CCc3ccc(OC)c(OC)c3)c2c1 | -70.3
Cc1cc(C)c(S(=O)(=O)N2CCCC(C(=O)NCc3cccnc3)C2)c(C)c1 (stereo not drawn) | -27
CC1CN=C(NCc2ccc(F)cc2)S1 (stereo not drawn) | -8.5
CCn1c(SCC(=O)Nc2ccc3c(c2)OCO3)nnc1-c1ccccc1O | 7.21
CCn1c(SCC(=O)Nc2ccc3c(c2)OCO3)nc2c1c(=O)n(C)c(=O)n2C | -0.539
O=C(O)/C=C\C(=O)O.OCCN1CCN(C2CCC(c3ccc(F)cc3)c3ccc(F)cc32)CC1 (stereo not drawn) | -44.5
COc1ccccc1NC(=O)c1nnn(CC(=O)Nc2cc(C)cc(C)c2)c1N | 17
CCn1c2ccc(F)cc2c2nnc(SCCN3CCCCC3)nc21 | -61

SMILES | hERG current change (%, negative = inhibition) at 10uM [%]
COc1ccccc1-c1cc2nc(C)c(CCC(=O)NCc3ccc(F)cc3)c(C)n2n1 | -49.7
CCOc1ccc(S(=O)(=O)NCc2cccnc2)cc1 | 15.5
CN(C)C(=O)COC(=O)c1ccccc1OCC(=O)Nc1ccc(SC(F)F)cc1 | -51.8
Cc1ccc(C2(CCNCc3ccco3)CCOC(C(C)C)C2)cc1 (stereo not drawn) | -35.6
Cc1cccc(Nc2nc3c(s2)CCCC3)c1 | -8.11
O=C(c1ccc(Cl)c(S(=O)(=O)N2CCCC2)c1)N1CCCCC1 | 3.08
COc1ccccc1NC(=O)C(C)OC(=O)c1ccc(-n2cnnn2)cc1 (stereo not drawn) | -87.5
CN(CCc1ccccn1)C(=O)c1ccc(OC2CCN(CCc3ccccc3)CC2)cc1 | -58.5
Cc1nc(-c2ccc(NC(=O)Cc3ccccc3)cc2)cs1 | 21.1
CCOC(=O)N1CCN(C(=O)Cn2c(C)cc3ccccc3c2=O)CC1 | 3.68
Cn1cc(CN2CCC(n3nccc3NC(=O)CCOc3ccccc3)CC2)cn1 | 17.1
CC1CCN(CC(CS(=O)(=O)c2ccc([N+](=O)[O-])cc2)N2CCC(C)CC2)CC1 (stereo not drawn) | -62.1
O=C(COc1ccc(-n2cnnn2)cc1)Nc1ccc(F)c(F)c1F | 5.48
CCOC(=O)C1CCN(S(=O)(=O)c2ccc3[nH]c(=O)ccc3c2)CC1 | -45.3
Cc1ccccc1C(=O)Nn1cnnc1 | 3.49
O=C(Cc1ccccc1[N+](=O)[O-])OCC(=O)N1CCN(c2ccccc2)CC1 | -6.16
Cc1ccc2c(c1)N(CCC(=O)N1CCC3(CC1)OCCO3)C(=O)CO2 | -16.8
N#CC(c1ccccc1)N(CCCCl)C(=O)c1ccccc1 (stereo not drawn) | -18.9
